Assay results taken from PubChem BioAssay (NCATS).
Values without a mark were called inactive. Records with an inconclusive call do not appear. Where a call stands in place of a potency, no number is given. For part of these data: Potency and affinity values are given separately. Activity calls are given as the source filed them. Unless noted, no rule for the calls is given here.

Key:
[1] = Ebola virus entry assay, green fluorescence channel
[2] = Ebola virus entry assay, blue channel fluorescence
[3] = Ebola virus entry assay, ratio channel
[4] = Ebola virus entry assay, reporter ratio channel; Channel type: primary
[5] = Ebola virus entry assay, blue channel (ratio component)
[6] = qHTS assay for measurement of the activity of small molecule inhibitors on Zika virus induced Caspase-3 activity in human iPSC derived neural progenitor cells (hNPCs) (AID 1224857; active = well fitted inhibition curve with a large enough effect; also: nearly all actives have a fitted effect of over 65% in size); conditions: hNPCs ZIKV-induced caspase-3/7, Caspase-Glo luminescence, 6 h; series mostly up to 45.7 µM
Summary of the method: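 Quantitative HTS format: human iPSC neural progenitors, 1 h compound pretreatment, ZIKV 2 FFU/cell for 6 h at 37 C. Percent inhibition derived from luminescent caspase-3/7 signal between uninfected and infected controls.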

[7] = qHTS assay for measurement of the activity of small molecule inhibitors on Zika virus induced Caspase-3 activity in human astrocytoma cells (AID 1224859; active = well fitted inhibition curve with a large enough effect); conditions: SNB-19 ZIKV-induced caspase-3/7, luminescence, 6 h; series mostly up to 45.7 µM
Summary of the method: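 Readout is luminescence from Caspase-Glo 3/7 added after a 6 h ZIKV infection (2 FFU/cell) of compound-pretreated (1 h) SNB-19 cells; data expressed as % inhibition versus uninfected and infected wells.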

Structure (SMILES)	efficacy [1] [%]	outcome [2]	outcome [3]	outcome [4]	outcome [5]	AC50 [4]	AC50 [2]	AC50 [3]	Potency [6]	outcome [7]
NCCc1ccc(O)c(O)c1	28.6	inactive	inactive	inactive	inactive					
c1cnc(N2CCN(Cc3ccc4c(c3)OCO4)CC2)nc1	47.2	inactive	inactive	inactive	inactive					
CN(C(=O)CCCOc1ccc2[nH]c(=O)ccc2c1)C1CCCCC1	72.6	inactive	inactive	inactive	inactive					
CC1(C)O[C@@H]2C[C@H]3[C@@H]4C[C@H](F)C5=CC(=O)C=C[C@]5(C)[C@H]4[C@@H](O)C[C@]3(C)[C@]2(C(=O)CO)O1	79.9	inactive	inactive	inactive	inactive					
NS(=O)(=O)c1ccc(N2CCCCS2(=O)=O)cc1	-36.2	inactive	inactive	inactive	inactive					
C[C@]12CC[C@H]3[C@@H](CCC4=CC(=O)CC[C@@]43C)[C@@H]1CC[C@@H]2C(=O)CO	61.9	inactive	inactive	inactive	inactive					
O=C(/C=C/c1ccccc1)NCCO	100	inactive	inactive		inactive	39.8 µM (active)				
COc1ccc(S(=O)(=O)N2c3ccc(Cl)cc3[C@@](O)(c3ccccc3Cl)[C@H]2C(=O)N2CCC[C@@H]2C(N)=O)cc1OC	45				inactive	10 µM (active)	10 µM (active)	10 µM (active)		
CCn1c(=O)c2c(nc(C=Cc3ccc(OC)c(OC)c3)n2C)n(CC)c1=O	44.2	inactive	inactive	inactive	inactive					
CCNC(=O)NCCCOc1cccc(CN2CCCCC2)c1	42.2	inactive	inactive	inactive	inactive					
O=C(Nc1ccc(S(=O)(=O)N2CCOCC2)cc1)c1cc(Cl)ccc1NS(=O)(=O)c1ccc(Cl)s1	119	inactive	inactive		inactive	39.8 µM (active)				
CC(=O)N(CC(=O)N(C)C)c1ccccc1	35.3	inactive	inactive	inactive	inactive					
CC(=O)OCC(=O)[C@@]12N=C(C)O[C@@H]1C[C@H]1[C@@H]3CCC4=CC(=O)C=C[C@]4(C)[C@H]3[C@@H](O)C[C@@]12C	27	inactive	inactive	inactive	inactive					
CC[N+](CC)(CC)CCOc1ccc(/C=C/c2ccccc2)cc1	64.2	inactive	inactive		inactive	39.8 µM (active)				
COc1cc2c(cc1OC)C(C(C(=O)N(CCc1ccc(OC)c(OC)c1OC)CCc1ccc(OC)c(OC)c1OC)c1ccccc1)=NCC2 (configuration not stated)	62.1	inactive			inactive	11.2 µM (active)		11.2 µM (active)		
CCCC(=O)O[C@]1(C(=O)CC)CC[C@H]2[C@@H]3CCC4=CC(=O)CC[C@]4(C)[C@H]3[C@@H](O)C[C@@]21C	46.1	inactive	inactive	inactive	inactive					
Cc1cc(C)c(/C=C2\C(=O)Nc3ccccc32)[nH]1	78.6	inactive	inactive		inactive	35.5 µM (active)				
O=C(CS)Nc1ccccc1	30.5	inactive	inactive		inactive	25.1 µM (active)				
C[C@]12CCC(=O)C=C1CC[C@@H]1[C@@H]2CC[C@@]2(C)[C@H]1CC[C@]2(O)C(=O)CO	55.8	inactive	inactive	inactive	inactive					
CN1Cc2c(N)cccc2C(c2ccccc2)C1 (configuration not stated)	99.7				inactive	25.1 µM (active)	17.8 µM (active)	25.1 µM (active)		
CCCCCC(=O)O[C@]1(C(C)=O)CC[C@H]2[C@@H]3CCC4=CC(=O)CC[C@]4(C)[C@H]3CC[C@@]21C	74.4	inactive	inactive	inactive	inactive					
O=C(CCCN1CCN(c2ccccn2)CC1)c1ccc(F)cc1	28.5	inactive	inactive	inactive	inactive					
CC(=O)[C@@]1(O)CC[C@H]2[C@@H]3C[C@H](C)C4=CC(=O)CC[C@]4(C)[C@H]3CC[C@@]21C	52.6	inactive	inactive	inactive	inactive					

Structure (SMILES)	efficacy [1] [%]	outcome [2]	outcome [3]	outcome [4]	outcome [5]	AC50 [4]	AC50 [2]	AC50 [3]	Potency [6]	outcome [7]
O=C(Nc1ccc([N+](=O)[O-])cc1)Nc1ccc([N+](=O)[O-])cc1	-37.1	inactive	inactive	inactive	inactive					
CN1CCOC(c2ccccc2)c2ccccc2C1 (configuration not stated)	45.6	inactive	inactive		inactive	39.8 µM (active)				
COc1cc(NS(=O)(=O)c2ccc(N)cc2)nc(OC)n1	31.6	inactive	inactive	inactive	inactive					
CCN(CC)CC(=O)Nc1c(C)cccc1C(=O)OC	26	inactive	inactive	inactive	inactive					
CC1=C(CC(=O)O)c2cc(F)ccc2/C1=C\c1ccc(S(C)(=O)=O)cc1	40.3	inactive	inactive		inactive	39.8 µM (active)				
CCC(=O)O[C@]1(C(=O)SCF)[C@H](C)C[C@H]2[C@@H]3C[C@H](F)C4=CC(=O)C=C[C@]4(C)[C@@]3(F)[C@@H](O)C[C@@]21C	69.2	inactive	inactive	inactive	inactive					
Oc1ccc(/C=C/c2cc(O)cc(O)c2)cc1	48.9	inactive	inactive	inactive	inactive					
CC(=O)OCC(=O)[C@@]1(O)CC[C@H]2[C@@H]3CCC4=CC(=O)C=C[C@]4(C)[C@H]3[C@@H](O)C[C@@]21C	-46.1	inactive	inactive	inactive	inactive					
Nc1cc(C(F)(F)F)ccc1S	-31.2	inactive	inactive	inactive	inactive					
CCOCCn1c(N2CCCN(C)CC2)nc2ccccc21	58.4	inactive	inactive		inactive	39.8 µM (active)				
CCCCC(=O)O[C@]1(C(=O)CO)CC[C@H]2[C@@H]3CCC4=CC(=O)CC[C@]4(C)[C@H]3[C@@H](O)C[C@@]21C	66.7	inactive	inactive	inactive	inactive					
COC[C@@H](c1ccc(C(F)(F)F)cc1)N1CCN(C2(C)CCN(C(=O)c3c(C)ncnc3C)CC2)C[C@H]1C	69.2	inactive			inactive	25.1 µM (active)		25.1 µM (active)		
C#C[C@]1(O)CC[C@H]2[C@@H]3[C@H](C)CC4=C(CCC(=O)C4)[C@H]3CC[C@@]21C	42.7	inactive			inactive	15.8 µM (active)		15.8 µM (active)		
CCOP(=S)(OCC)O/N=C(\C#N)c1ccccc1	-42.7	inactive	inactive	inactive	inactive				inactive	inactive
CCCC(=O)OC[C@@H](OC(=O)CCC)[C@@H](OC(=O)CCC)[C@H](Cn1c2nc(=O)[nH]c(=O)c-2nc2cc(C)c(C)cc21)OC(=O)CCC	140	inactive	inactive	inactive	inactive					
CCN(CC)C(=O)Nc1ccc(OCC(O)CNC(C)(C)C)c(C(C)=O)c1 (configuration not stated)	-36	inactive	inactive	inactive	inactive					
C#C[C@]1(O)C=C[C@H]2[C@@H]3CCC4=CC(=O)CC[C@@H]4[C@H]3CC[C@@]21CC	51.7	inactive	inactive	inactive	inactive				inactive	inactive
CC[C@H]1C[C@H]2[C@@H]3CCC4=CC(=O)CC[C@@H]4[C@H]3CC[C@]2(C)[C@H]1O	63.1	inactive			inactive	15.8 µM (active)		15.8 µM (active)	inactive	inactive
COC(=O)c1nc(Cl)c(Cl)nc1N	66.4	inactive			inactive	4.47 µM (active)		4.47 µM (active)		
CCOC(=O)OC(C)OC(=O)[C@@H]1N2C(=O)[C@@H](NC(=O)[C@H](N)c3ccccc3)[C@H]2SC1(C)C (some centres not stated)	47.6	inactive	inactive	inactive	inactive					
O=C(NCC1CN(c2ccc(N3CCOCC3=O)cc2)C(=O)O1)c1ccc(Cl)s1 (configuration not stated)	23	inactive	inactive	inactive	inactive					
C=CC[C@]1(O)CC[C@H]2[C@@H]3CCC4=CC(=O)CCC4=C3C=C[C@@]21C	89.4		inactive			35.5 µM (active)	28.2 µM (active)		inactive	inactive
COc1ccc(-c2nc3ccc(C4=NNC(=O)CC4C)cc3[nH]2)cc1 (configuration not stated)	23.5	inactive			inactive	14.1 µM (active)		14.1 µM (active)		
